# About 410 targets per protein were measured; listed, in parts, are those with the strongest signals and a random draw of the rest.
# B1: Epa1-NP-mutant-Y228W (Candida glabrata), Q6VBJ0 (protein)
# chain: MILNPALFLNKCVCIYTTLILLLLTNGGYATSSNDISLASKDPTTFPLGCSPDITTPKKGLSMELYSYDFRKKGSYPCWDAAYLDPNYPRTGYKSHRLLAKVDGVTGNINFYYHATKGCTPQLGHLPASYNYPKPLTMTNFTMLLYGYFRPKVTGFHTFTISADDLLFVNFGAGNAFDCCRRDSSADHFGNYQAYAIWGSKTAKDELTVHLDAGVYYPIRLFYNNREWDGALSFTFKTESNENTVSDFSEYFFSLDDTEEGCPGLISYDSSCASVKTSKIIGIDYHTETPNENLVPITKTIYHLGIPCTGTTTTPLCGSGFYDPLANKCVTINTSSTSSVTKTTSHTTSKEVSFHSSISSQKTLIPKSIPSPYGPIKSQSIPTEMETSSEISSSEYAFSDVISTPSHSPYTKKHSSLNSSSYTSTVIHSLTSYSISQGIFSTSLSEQNITSKSSTDKFSTATSMSNNITQSSIIISQFSTNNENYTTTSMHTSSDKISTETLNNSISTTTSILFSNSSTILKNNTTIISSDKDTHYHPVNPTIVCSTNKTEIICASITQPSISNSNNHWSSSVLKFNSTTVRSTLPSSAGSNETSINVPFSSSTESNTSTSSTSTSNSKMVRSTLPSSAGSNETSISVPFSSSTESNTSTSSTSTSNSKMVRSTLPSSAGSNETSINVPFSSSTESNTSTSSTSTSNSKTVRSTPFSSAGIIMTSLSQRNNKSASSYASSNSKCYNTADSCRKVHSTPSYLLTSSYTSEGVDYDCSLVSTKLKINDTNCVNNKHTTKSCLKTSVTTTIPTLEIKTARKSSSNTIGLHSYPTSSPNKSISSAPIIGYISSFKTIKTASPSYQTSDLTTITTITSLNNPGSTAVENTHESNDKSRKTSSNDISSKHSVIKETKDAVESSNKSHQTNTLKCSSIIIASSSHNSYESLGGTTLTLTLSKVYSPQNNDTLPFLEISEVNPSRTVLPESSKMMQYLTSTEERNKTARNTIATNIVSISTFHFEGEGNAIRMGYTQLLLMLIGIIVMNIGT
# Columns and labels:
# Assay in all cases: glycan array binding signal (z-score within array); higher = stronger binding
# Details in all cases: glycan notation: IUPAC condensed, linker removed; mutation: Y228W
# [1] = biological target: Fuc(a1-2)Gal(b1-3)GlcNAc(b1-3)[Neu5Ac(a2-6)Gal(b1-4)GlcNAc(b1-6)]Gal(b1-4)Glc
# Summary of the method: (§1)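 From the Consortium for Functional Glycomics database, 3228 arrays were curated, keeping only those whose protein sequence was available. Binding is given as a within-array Z-score averaged across arrays sharing a protein sequence and across linkers. Negative Z-scores can be read as non-binding.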
# [2] = biological target: Fuc(a1-2)Gal(b1-4)Glc
# Summary of the method: as §1
# [3] = biological target: Fuc(a1-2)Gal(b1-4)GlcNAc(b1-3)Gal(b1-4)GlcNAc(b1-2)Man(a1-3)[Fuc(a1-2)Gal(b1-4)GlcNAc(b1-3)Gal(b1-4)GlcNAc(b1-2)Man(a1-6)]Man(b1-4)GlcNAc(b1-4)GlcNAc
# Summary of the method: as §1
# [4] = biological target: Fuc(a1-2)Gal(b1-4)GlcNAc(b1-3)[Fuc(a1-3)[Gal(b1-4)]GlcNAc(b1-6)]Gal(b1-4)Glc
# Summary of the method: as §1
# [5] = biological target: Fuc(a1-2)Gal(b1-4)GlcNAc(b1-6)GalNAc
# Summary of the method: as §1
# [6] = biological target: Fuc(a1-2)Gal(b1-4)[Fuc(a1-3)]GlcNAc(b1-3)GalNAc
# Summary of the method: as §1
# [7] = biological target: Fuc(a1-2)[Gal(a1-3)]Gal(b1-3)GlcNAc(b1-3)GalNAc
# Summary of the method: as §1
# [8] = biological target: Fuc(a1-2)[Gal(a1-3)]Gal(b1-4)GlcNAc(b1-2)Man
# Summary of the method: as §1
# [9] = biological target: Fuc(a1-2)[Gal(a1-3)]Gal(b1-4)[Fuc(a1-3)]GlcNAc
# Summary of the method: as §1
# [10] = biological target: Fuc(a1-2)[GalNAc(a1-3)]Gal(b1-4)[Fuc(a1-3)]GlcNAc
# Summary of the method: as §1
# [11] = biological target: Fuc(a1-2)[GalNAc(a1-3)]Gal(b1-4)[Fuc(a1-3)]GlcNAc(b1-3)GalNAc
# Summary of the method: as §1
# [12] = biological target: Fuc(a1-3)[Gal(b1-4)]GlcNAc(b1-2)Man(a1-3)[Fuc(a1-3)[Gal(b1-4)]GlcNAc(b1-2)Man(a1-6)]Man(b1-4)GlcNAc(b1-4)[Fuc(a1-6)]GlcNAc
# Summary of the method: as §1
# [13] = biological target: Fuc(a1-3)[Gal(b1-4)]GlcNAc(b1-3)Gal(b1-4)[Fuc(a1-3)]GlcNAc(b1-3)Gal(b1-4)[Fuc(a1-3)]GlcNAc
# Summary of the method: as §1
# [14] = biological target: Fuc(a1-3)[Gal3S(b1-4)]GlcNAc6S
# Summary of the method: as §1
# [15] = biological target: Gal(a1-3)Gal(b1-4)GlcNAc(b1-6)GalNAc
# Summary of the method: as §1
# [16] = biological target: Gal(a1-3)[Gal(a1-4)]Gal(b1-4)GlcNAc
# Summary of the method: as §1
# [17] = biological target: Gal(a1-4)Gal(b1-4)GlcNAc
# Summary of the method: as §1
# [18] = biological target: Gal(b1-3)Gal(b1-4)GlcNAc
# Summary of the method: as §1
# [19] = biological target: Gal(b1-3)GalNAc
# Summary of the method: as §1
# [20] = biological target: Gal(b1-3)GalNAc(b1-3)Gal
# Summary of the method: as §1
# [21] = biological target: Gal(b1-3)GalNAc(b1-4)Gal(b1-4)Glc
# Summary of the method: as §1
# [22] = biological target: Gal(b1-3)GalNAc(b1-4)[Neu5Ac(a2-3)]Gal(b1-4)Glc
# Summary of the method: as §1
# [23] = biological target: Gal(b1-3)GlcNAc
# Summary of the method: as §1
# [24] = biological target: Gal(b1-3)GlcNAc(b1-2)Man
# Summary of the method: as §1
# [25] = biological target: Gal(b1-3)GlcNAc(b1-3)Gal(b1-4)GlcNAc
# Summary of the method: as §1
# [26] = biological target: Gal(b1-3)GlcNAc(b1-3)Gal(b1-4)GlcNAc(b1-2)Man(a1-3)[Gal(b1-3)GlcNAc(b1-3)Gal(b1-4)GlcNAc(b1-2)Man(a1-6)]Man(b1-4)GlcNAc(b1-4)GlcNAc
# Summary of the method: as §1
# [27] = biological target: Gal(b1-4)GlcNAc(a1-6)Gal(b1-4)GlcNAc
# Summary of the method: as §1
# [28] = biological target: Gal(b1-4)GlcNAc(b1-2)Man(a1-3)[Gal(b1-4)GlcNAc(b1-2)Man(a1-6)]Man(b1-4)GlcNAc(b1-4)[Fuc(a1-6)]GlcNAc
# Summary of the method: as §1
# [29] = biological target: Gal(b1-4)GlcNAc(b1-2)[Gal(b1-4)GlcNAc(b1-6)]Man(a1-6)[GlcNAc(b1-4)][Gal(b1-4)GlcNAc(b1-2)Man(a1-3)]Man(b1-4)GlcNAc(b1-4)GlcNAc
# Summary of the method: as §1
# [30] = biological target: Gal(b1-4)GlcNAc(b1-3)Gal(b1-4)GlcNAc(b1-2)[Gal(b1-4)GlcNAc(b1-3)Gal(b1-4)GlcNAc(b1-6)]Man(a1-6)[Gal(b1-4)GlcNAc(b1-3)Gal(b1-4)GlcNAc(b1-2)Man(a1-3)]Man(b1-4)GlcNAc(b1-4)[Fuc(a1-6)]GlcNAc
# Summary of the method: as §1
binder,measurement,setting,value
B1,glycan array binding signal (z-score),[1],-0.437
same,glycan array binding signal (z-score),[2],-0.146
same,glycan array binding signal (z-score),[3],0.051
same,glycan array binding signal (z-score),[4],-0.169
same,glycan array binding signal (z-score),[5],0.006
same,glycan array binding signal (z-score),[6],-0.204
same,glycan array binding signal (z-score),[7],-0.019
same,glycan array binding signal (z-score),[8],-0.304
same,glycan array binding signal (z-score),[9],-0.288
same,glycan array binding signal (z-score),[10],-0.138
same,glycan array binding signal (z-score),[11],-0.1
same,glycan array binding signal (z-score),[12],0.029
same,glycan array binding signal (z-score),[13],-0.169
same,glycan array binding signal (z-score),[14],0.109
same,glycan array binding signal (z-score),[15],-0.035
same,glycan array binding signal (z-score),[16],-0.336
same,glycan array binding signal (z-score),[17],-0.087
same,glycan array binding signal (z-score),[18],7.29
same,glycan array binding signal (z-score),[19],2.78
same,glycan array binding signal (z-score),[20],2.53
same,glycan array binding signal (z-score),[21],15
same,glycan array binding signal (z-score),[22],4.99
same,glycan array binding signal (z-score),[23],-0.24
same,glycan array binding signal (z-score),[24],-0.27
same,glycan array binding signal (z-score),[25],-0.333
same,glycan array binding signal (z-score),[26],-0.274
same,glycan array binding signal (z-score),[27],3.19
same,glycan array binding signal (z-score),[28],0.093
same,glycan array binding signal (z-score),[29],-0.205
same,glycan array binding signal (z-score),[30],2.98
